For 65 compounds, z-score results are on record in PubChem BioAssay AID488969 (Vanderbilt High Throughput Screening Facility, 2010).

The structures appear in SMILES notation. Over roughly 110,000 compounds, “z-score” has its median near -0.1; the highest 2% begin near 2. What follows is part of a selection rich in the highest values, with near analogues and random picks from the rest. The source made the active and inactive calls.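 Rule for the calls: active = z-score in the third read window above 3 or below -3; inactive = the rest.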

The target of this experiment is Metabotropic glutamate receptor 8 (Rattus norvegicus) (UniProt P70579). The experiment can be described thus: mGluR8 Gi/Go-coupled signaling modulation – cell-based, rat, thallium flux, HTS, primary screen (AID 488969). To be noted: HEK293 rat mGluR8, GIRK (G protein-gated inwardly rectifying potassium channel) thallium flux, FluoZin2; at 10 µM; stronger effect = higher value; submaximal glutamate (EC20) added with thallium.
Chain of Metabotropic glutamate receptor 8 (Rattus norvegicus) (P70579 whole entry, looked up): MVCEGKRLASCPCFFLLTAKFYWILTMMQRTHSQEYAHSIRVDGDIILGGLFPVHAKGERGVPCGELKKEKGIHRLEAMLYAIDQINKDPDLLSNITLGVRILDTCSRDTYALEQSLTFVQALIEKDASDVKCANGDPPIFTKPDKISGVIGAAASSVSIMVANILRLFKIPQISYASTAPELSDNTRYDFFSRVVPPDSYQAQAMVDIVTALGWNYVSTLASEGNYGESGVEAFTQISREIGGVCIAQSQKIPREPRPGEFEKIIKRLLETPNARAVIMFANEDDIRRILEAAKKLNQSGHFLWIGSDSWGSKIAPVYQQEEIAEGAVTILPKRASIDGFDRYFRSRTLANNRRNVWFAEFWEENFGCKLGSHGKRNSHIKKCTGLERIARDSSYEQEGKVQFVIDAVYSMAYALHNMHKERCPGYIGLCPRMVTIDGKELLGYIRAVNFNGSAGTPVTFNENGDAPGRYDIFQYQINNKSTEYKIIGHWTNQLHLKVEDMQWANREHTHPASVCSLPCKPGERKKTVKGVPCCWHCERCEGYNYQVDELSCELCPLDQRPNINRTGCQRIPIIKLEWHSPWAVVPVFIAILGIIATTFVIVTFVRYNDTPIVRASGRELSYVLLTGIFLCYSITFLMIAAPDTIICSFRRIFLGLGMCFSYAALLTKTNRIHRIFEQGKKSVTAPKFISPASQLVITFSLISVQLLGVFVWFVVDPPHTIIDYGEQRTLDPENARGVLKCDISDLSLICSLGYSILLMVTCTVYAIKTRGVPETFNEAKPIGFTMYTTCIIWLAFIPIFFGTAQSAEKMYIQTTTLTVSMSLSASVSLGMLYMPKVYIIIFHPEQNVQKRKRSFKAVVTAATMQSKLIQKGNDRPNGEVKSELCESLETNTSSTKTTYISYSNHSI
The compound `CCc1nc2c(sc3nc4c(cc32)COC(C)(C)C4)c(=O)n1Cc1ccccc1` returned a z-score of -0.115.
Under `Cc1ccc2cc(C3CC(c4ccco4)=NN3S(=O)(=O)c3ccccc3)c(Cl)nc2c1` (stereo not given) stands 0.136; under `O=C(NCC(=O)N(Cc1cccs1)C(C(=O)NC1CCCC1)c1ccco1)c1cccs1` (stereo not given), 0.741; under `CCc1ccc(-c2nc(CN3CCC(C(=O)NCCc4ccc(OC)c(OC)c4)CC3)c(C)o2)cc1`, 0.471.
As for `Cc1ccc(NC(=S)N2CCOCC2)cc1`, the figure is -0.0267.
Under `Cc1ccc(C(=O)Nc2nc(-c3cccnc3)cs2)o1` stands -0.0733; under `CCOc1ccccc1OCCCCCc1c(C)n[nH]c1C`, 3.05 (active); under `Cc1nccn1CCc1nc(N)nc(N)n1`, 7.57 (active).
For `COc1ccc(-n2cc(-c3ccccc3)[nH]c2=S)cc1`, the z-score was 11.4 (active).
Under `COc1ccc(CNC(=O)COC(=O)c2cc(-c3ccc(Cl)s3)nc3ccccc23)cc1` stands -0.432; under `O=C(Nc1nc2ccccc2s1)c1ccc(Cl)s1`, 1.22; under `O=C(OC1CCN(c2ncc(C(F)(F)F)cc2Cl)CC1)c1ccc(Cl)cc1`, -0.0974.
Under `CC(C)NC(=S)Nc1cccc2cnccc12` stands -0.271; under `COc1ccccc1C(=O)NC(=S)NNC(=O)c1sc2ccccc2c1Cl`, 3.35 (active); under `CC(=O)Nc1ccc(SCC(=O)c2cc(C)n(-c3ccccc3)c2C)cc1`, 0.162.
Under `CN(C1CCCCC1)S(=O)(=O)c1ccc(NC(=O)C2CCCCC2)cc1` stands -0.089.
As to `COC(=O)c1sc(NC(=S)NC(=O)c2cccc(C)c2)nc1C`, the z-score is 4.51 (active).
As for `N#Cc1c(-c2cccnc2)c2c([nH]c1=S)CCCC2`, the figure is -0.285.
Under `COc1ccc2c(Cl)c(C(=O)NCCCn3ccnc3)sc2c1` stands -0.0695.
As to `CCNC(=O)C1CCCN1S(=O)(=O)c1ccc(OC)cc1` (stereo not given), the z-score was determined as 0.787.
Under `Cc1ccc(NC(=O)COC(=O)CCC(=O)c2ccc(Cl)cc2)cc1S(=O)(=O)N(C)C` stands 3.92 (active); under `CCCCOc1ccc(-c2cc(C(=O)NNC(=S)NCC)c3ccccc3n2)cc1`, -0.155; under `Cc1ccccc1CSc1nnc(NC(=O)C2COc3ccccc3O2)s1` (stereo not given), 0.0129.
In the case of `CC(Sc1ccccc1)C(=O)Nc1ccc(S(=O)(=O)N2CCOCC2)cc1` (stereo not given), the z-score was 0.0953.
As for `CCCOC(=O)c1ccc(NC(=O)c2ccoc2C)cc1`, the figure is 2.24; as for `COc1ccc(C(=O)NNC(=S)NC(=O)c2ccco2)cc1`, 2.99.
As for `Cc1cccc(NC(=S)NNC(=O)c2sccc2C)c1`, the figure is 2.13; as for `Cc1cc(C)cc(NS(=O)(=O)c2ccc(NC(=S)Nc3ccccc3)cc2)c1`, 9.02e-05; as for `O=C(c1ccccc1Cl)N1CCc2ccccc2C1`, -1.42.
As for `CC1Cc2ccccc2N1C(=S)Nc1ccc(S(N)(=O)=O)cc1` (stereo not given), the figure is 0.0257; as for `CC(C)OC(=O)CSc1nnc(SCc2cccc3ccccc23)s1`, -0.157.
`NC(N)=NS(=O)(=O)c1ccc(NC(=S)NC(=O)c2sc3ccccc3c2Cl)cc1` registered a z-score of 0.0467.
Under `O=C(CSc1n[nH]c(-c2cccnc2)n1)Nc1ccccc1` stands -0.272.
Under `O=S(=O)(NCc1csc(-c2cccnc2)n1)c1ccc(Cl)s1` stands 0.124; under `Oc1c(N=Nc2ccccn2)ccc2ccccc12`, 13.6 (active).
Under `CCCC(=O)Nc1ccc(Cl)c(NC(=O)C(C)(C)C)c1` stands -0.219.
`Fc1ccccc1-c1nnc2c3ccccc3nc(N3CCOCC3)n12`: the z-score is -0.0489.
For `CC1CCCCC1NC(=O)COC(=O)c1ccc2c(c1Cl)C(=O)c1ccccc1C2=O` (stereo not given), the z-score worked out at -0.0566.
Under `Cc1cc(C)c2cc(C)c3nnc(SCC(=O)NCc4ccc5c(c4)OCO5)n3c2c1` stands -0.513; under `CCOc1ccc(C2=NNC(c3cccs3)=Nc3ccc(OCC)cc32)cc1`, -0.166; under `COc1ccc(N2CCN(CC(=O)Nc3ccc(-n4cnnn4)cc3)CC2)cc1`, 1.05.
Compound `CCCCNC(=O)c1ccccc1Cl` came in with a z-score of -0.135.
As for `O=C(Nc1cc(Cl)ccc1N1CCCCC1)c1cccs1`, the figure is -0.311; as for `N=c1n(CCN2CCCCC2)c2ccccc2n1CC(O)c1cccc(Br)c1` (stereo not given), 0.566; as for `CCc1nnc(NC(=O)CSc2nnc(-c3ccccc3O)n2CC)s1`, -0.195.
Take `COc1ccc(S(=O)(=O)Nc2cc(Sc3ncn[nH]3)c(O)c3ccccc23)cc1`: the z-score amounted to 0.366.
As for `O=C1C2CCCN2C(c2cccc(Br)c2)N1c1ccc(F)cc1` (stereo not given), the figure is -0.401.
Under `N/C(=N\OC(=O)Cc1cccc2ccccc12)c1ccccn1` stands 0.135; under `COC(=O)c1ccc(C(=O)OC)c(NC(=O)CSc2ccccn2)c1`, -0.644.
As to `CCCn1c(O)c(N=NC(=O)c2ccco2)c2ccccc21`, the z-score was 3.17 (active).
As for `COCCCNC(=O)c1ccc2c(=O)n(CC3CCCO3)c(=S)[nH]c2c1` (stereo not given), the figure is 0.247.
In turn, `Cc1cc(C)c2c(c1)-c1c(ssc1=S)C(C)(C)N2C(=O)CN1C(=O)c2ccccc2C1=O` yielded a z-score of 0.383.
As for `CN(Cc1ccccc1F)c1nc(-c2cccs2)nc2ccccc12`, the figure is 0.11; as for `CN(C)c1ccc(/C=N/NC(=S)NCc2ccco2)cc1`, 0.0065.
As for `Cc1ccc(OCc2nnc(SCC(=O)N3CCc4ccccc43)n2C)cc1`, the figure is -0.358.
As for `CCCN1C2CCCC1CC(NC(=O)Nc1ccc(C(C)C)cc1)C2` (stereo not given), the figure is 0.407; as for `O=[N+]([O-])c1cc(Cl)cc(C2=NCCN2)c1`, 0.173.
The compound `COCCNC(=O)c1cc2c(=O)n(C)c3ccccc3c2n1C` gave a z-score of -0.524.
As for `CC1CCCN(C(=O)CSc2nnc3n(C4CCCC4)c(=O)c4ccccc4n23)C1` (stereo not given), the figure is -0.217; as for `COc1ccc(-c2c[n+]3c4n2CCCCC4=C(c2ccccc2)C3)cc1`, 2.82.
As for `Cc1ccc(C2CC(c3cccs3)n3nc(N)nc3N2)cc1` (stereo not given), the z-score was 0.263.
In turn, `CCOCC(=O)Nc1nnc(C)s1` showed a z-score of 1.02.
Under `Cc1ccc2nc(-c3ccc(N4C(=N)SC5CS(=O)(=O)CC54)cc3)sc2c1` (stereo not given) stands 2.09; under `O=C(CCCCCn1c(=S)[nH]c2ccc(Br)cc2c1=O)NCC1CCCO1` (stereo not given), 1.92; under `CCCCn1c(SCC(=O)Nc2cc(C)on2)nc2ccccc2c1=O`, -1.45.
